“And” between values parts separate entries of the source, which are not always exact repeats. Equal values may be shown once. Screen size: about 5,500 compounds; about 2,000 (36%) were called active. Another 18% or so got no clear call; they are omitted. Rule as the data show it: active = normalized growth mostly below about 0.91 (no sharp cut-off); inconclusive = no clear call, values can overlap the other calls; inactive = mostly above about 0.92. The list shows a part of the results.
Assay: chemical genetic growth profiling, strain panel (AID 1159580);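 also: tested at 20 µM; growth read once vehicle control cultures reached saturation at 30 °C; 1 = growth at the plate median or of vehicle wells; lower values mean less growth of the strain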
Details: S. cerevisiae deletion strains, growth OD

Measured: normalized growth

CN(C)CCC(c1ccccc1)c1ccccn1 (centres undefined)
inactive: locus YAL013W, strain DEP1, hits give low values 0.99 | locus YAL021C, strain ccr4, hits give low values 1.02 | locus YAL026C, strain drs2, hits give low values 1.02 | locus YAL030W, strain snc1, hits give low values 1 | locus YAL040C, strain CLN3, hits give low values 1.01 | locus YBL061C, strain skt5, hits give low values 1.01 | locus YBR009C, strain hhf1, hits give low values 1.01 | locus YBR021W, strain FUR4, hits give low values 1.01 | locus YBR023C, strain chs3, hits give low values 1.01 | locus YBR171W, strain sec66, hits give low values 1.03 | locus YBR229C, strain ROT2, hits give low values 1 | locus YBR231C, strain swc5, hits give low values 1.01 | locus YBR279W, strain paf1, hits give low values 1.01 | locus YCL011C, strain gbp2, hits give low values 1.01 | locus YCL016C, strain dcc1, hits give low values 1.02 | locus YCL029C, strain bik1, hits give low values 1 | locus YCL061C, strain MRC1 (second series), hits give low values 1.01 | locus YCL061C, strain MRC1, hits give low values 1.01 | locus YCL069W, strain vba3, hits give low values 1.01 | locus YCR088W, strain abp1, hits give low values 1 | locus YDL005C, strain med2, hits give low values 1.02 | locus YDL035C, strain GPR1, hits give low values 1.01 | locus YDL040C, strain nat1, hits give low values 1.01 | locus YDL074C, strain BRE1, hits give low values 0.991 | locus YDL101C, strain DUN1, hits give low values 1.01 | locus YDL134C, strain PPH21, hits give low values 1.01 | locus YDL185W, strain tfp1, hits give low values 1 | locus YDL192W, strain arf1, hits give low values 1.01 | locus YDR001C, strain nth1, hits give low values 1.01 | locus YDR069C, strain doa4, hits give low values 0.994 | locus YDR101C, strain arx1, hits give low values 1 | locus YDR137W, strain rgp1, hits give low values 1.03 | locus YDR150W, strain NUM1, hits give low values 1.01 | locus YDR159W, strain sac3, hits give low values 1.02 | locus YDR162C, strain NBP2, hits give low values 1.01 | locus YDR195W, strain ref2 0.981 | locus YDR297W, strain sur2, hits give low values 1 | locus YDR318W, strain mcm21, hits give low values 1.01 | locus YDR334W, strain swr1, hits give low values 1.01 | locus YDR335W, strain msn5, hits give low values 1.01 | locus YDR363W, strain ESC2, hits give low values 1.05 | locus YDR388W, hits give low values 1 | locus YDR392W, strain spt3, hits give low values 0.973 | locus YDR502C, strain sam2, hits give low values 0.994 | locus YEL003W, strain gim4, hits give low values 0.993 | locus YEL037C, strain rad23, hits give low values 1.02 | locus YEL061C, strain CIN8 (second series), hits give low values 1.01 | locus YEL061C, strain CIN8, hits give low values 1 | locus YER002W, strain NOP16, hits give low values 1.01 | locus YER015W, strain faa2, hits give low values 1.01 | locus YER016W, strain bim1, hits give low values 1.01 | locus YER110C, hits give low values 1 | locus YER111C, strain swi4, hits give low values 1.03 | locus YER155C, strain BEM2 (second series), hits give low values 1.02 | locus YER155C, strain BEM2, hits give low values 1 | locus YER167W, strain BCK2, hits give low values 1.01 | locus YFR010W, strain ubp6, hits give low values 1.01 | locus YGL078C, strain dbp3, hits give low values 0.991 | locus YGL086W, strain mad1, hits give low values 0.997 | locus YGL167C, strain pmr1, hits give low values 1.02 | locus YGL173C, strain kem1, hits give low values 1.01 | locus YGL227W, strain vid30, hits give low values 1.02 | locus YGL240W, strain doc1, hits give low values 0.999 | locus YGL248W, strain PDE1, hits give low values 1 | locus YGL253W, strain hxk2, hits give low values 1.02 | locus YGR135W, strain pre9, hits give low values 1.01 | locus YGR229C, strain SMI1, hits give low values 0.992 | locus YGR252W, strain gcn5, hits give low values 0.948 | locus YHR013C, strain ard1, hits give low values 1.03 | locus YHR027C, strain rpn1, hits give low values 1.03 | locus YHR030C, strain SLT2, hits give low values 1.01 and 0.972 | locus YHR079C, strain IRE1 (second series), hits give low values 1.01 | locus YHR079C, strain IRE1, hits give low values 0.975 | locus YHR094C, strain hxt1, hits give low values 1 | locus YHR129C, strain ARP1, hits give low values 0.998 | locus YHR142W, strain chs7, hits give low values 1.01 | locus YHR200W, strain rpn10, hits give low values 0.998 | locus YIL066C, strain RNR3, hits give low values 1.01 | locus YIL073C, strain SPO22, hits give low values 1.04 | locus YIL125W, strain kgd1, hits give low values 1.01 | locus YIR030C, strain dcg1, hits give low values 1.01 | locus YJL092W, strain hpr5, hits give low values 1.01 | locus YJL095W, strain BCK1 (second series), hits give low values 1.01 | locus YJL095W, strain BCK1, hits give low values 0.99 and 0.976 | locus YJL115W, strain asf1, hits give low values 1.01 | locus YJL129C, strain trk1, hits give low values 1.01 | locus YJL134W, strain LCB3, hits give low values 1.01 | locus YJL154C, strain vps35, hits give low values 1.01 | locus YJL164C, strain tpk1, hits give low values 1.01 | locus YJL166W, strain qcr8, hits give low values 1 | locus YJL168C, strain set2, hits give low values 1.01 | locus YJL187C, strain SWE1 (second series), hits give low values 1.01 | locus YJL187C, strain SWE1, hits give low values 1 | locus YJR043C, strain POL32, hits give low values 0.997

— PubChem BioAssay AID1159580 (chemical genetic matrix, 2015)
